# Records with an inconclusive call do not appear. Entries that show only a call come without a potency. Values without a mark were called inactive. The source made the active and inactive calls. Calls come from the whole dose curve; as a rule, active = well fitted curve in the direction sought with a large enough effect; inconclusive = small, poorly fitted or top-dose-only effect, or another doubt; inactive = no such curve, though single readings can be large; an effect the other way counts as inactive or inconclusive.
# Tests used:
# [1] = P-glycoprotein substrates identified in KB-3-1 adenocarcinoma cell line, qHTS therapeutic library screen (AID 1346986); note: nearly all actives have a fitted effect of over 60% in size;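 note: potency is for cytotoxicity meaning loss of cell viability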
# Summary of the method: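 Resistance attributable to P-gp was assessed by comparing AC50 in KB-8-5-11 with parental KB-3-1 and by tariquidar reversal. Cells were exposed 72 h and viability read by CellTiter-Glo.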
# [2] = P-glycoprotein substrates identified in KB-8-5-11 adenocarcinoma cell line, qHTS therapeutic library screen (AID 1346987); note: nearly all actives have a fitted effect of over 65% in size; for activity change, negative = cytotoxicity: series mostly up to about 44 µM
# Summary of the method: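 Steps: plate 500 KB-8-5-11 cells/well in DMEM + 10% FCS (colchicine removed); pin compounds in dose-response; incubate 72 h, 37 degree C, 5% CO2; add CellTiter-Glo, 5 min; read luminescence.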
# Potency is the fitted concentration of half-maximal effect.
smiles,measurement,setting,value
O=C(C1CC1)N1CC[C@@H](Cc2n[nH]c(=O)n2-c2ccc(-c3ccc4occc4c3)cc2)C1,Potency,[1],inactive
same,Potency,[2],inactive
CC(=O)O[C@@H]1[C@H](O[C@@H]2O[C@H](CO)[C@@H](O)[C@H](O)[C@H]2O)[C@@H](O[C@@H]2O[C@@H](C)[C@H](O)[C@@H](O[C@@H]3O[C@H](CO)[C@@H](O)[C@H](O)[C@H]3O)[C@H]2O)[C@H](OC(=O)C23CCC4(C)C(=CCC5C6(C)CC(O)C(O[C@@H]7O[C@H](C(=O)O)[C@@H](O)[C@H](O)[C@H]7O)C(C)(C(=O)O)C6CCC54C)C2CC(C)(C)CC3O)O[C@@H]1C (stereo partly drawn),outcome,[1],inactive [at 9.29 µM]
same,outcome,[2],inactive [at 9.29 µM]
CO/N=C(/C(=O)N[C@@H]1C(=O)N2C(C(=O)O)=C(CSC(=O)c3ccco3)CS[C@H]12)c1csc(N)n1,Potency,[1],inactive
same,Potency,[2],inactive
CCCn1cnc2c(NCc3ccccc3)nc(N[C@H](CC)CO)nc21,Potency,[1],inactive
same,Potency,[2],inactive
C[C@@H]1O[C@@H](O[C@H]2[C@H](OC(=O)[C@]34CCC(C)(C)C[C@H]3C3=CCC5[C@@]6(C)C[C@H](O)[C@H](O[C@@H]7O[C@H](CO)[C@@H](O[C@@H]8O[C@H](CO)[C@@H](O)[C@H](O)[C@H]8O)[C@H](O)[C@H]7O)[C@@](C)(CO)C6[C@H](O)C[C@@]5(C)[C@]3(C)C[C@H]4O)OC[C@H](O)[C@@H]2O)[C@H](O)[C@H](O)[C@H]1O[C@@H]1OC[C@@H](O)[C@H](O[C@@H]2OC[C@](O)(CO)[C@H]2O)[C@H]1O (stereo partly drawn),outcome,[1],inactive [at 9.29 µM]
same,outcome,[2],inactive [at 9.29 µM]
CC1CC(O)CC(C)(C)C1(O)CCO (stereo not drawn),Potency,[1],inactive
same,Potency,[2],inactive
COc1cc(-c2cccc(O)c2)cc2c1OCO2,Potency,[1],inactive
same,Potency,[2],inactive
C[C@@H]1O[C@@H](O[C@@H]2[C@@H](O)[C@H](O[C@@H]3[C@@H](O)[C@@H](O)[C@H](O[C@H]4[C@H](OC(=O)[C@]56CCC(C)(C)C[C@H]5C5=CCC7[C@@]8(C)C[C@H](O)[C@H](O[C@@H]9O[C@@H](C)[C@H](O)[C@@H](O)[C@H]9O)[C@@](C)(CO)C8CC[C@@]7(C)[C@]5(C)C[C@H]6O)O[C@H](C)[C@H](O)[C@@H]4O)O[C@H]3C)OC[C@H]2O)[C@H](O)[C@H](O)[C@H]1O (stereo partly drawn),outcome,[1],inactive [at 9.29 µM]
same,"activity change, negative = cytotoxicity",[2],4.66% [at 9.29 µM]
CC(=O)OCCC(C)CCC1C(C)(O)CCC2C(C)(C)CCCC21C (stereo not drawn),Potency,[1],inactive
same,Potency,[2],inactive
N[C@H]1C[C@H]1c1ccc(-c2cccc(O)c2)cc1,Potency,[1],inactive
same,Potency,[2],inactive
C[C@@H]1CC[C@]2(C(=O)O)CC[C@]3(C)C(=CCC4[C@]5(C)C(CC[C@]43C)C(C)(C)[C@@H](O)[C@H](O)[C@@H]5O)C2[C@]1(C)O (stereo partly drawn),Potency,[1],inactive
same,Potency,[2],inactive
CC(=O)O[C@@H]1[C@H](O[C@@H]2OC[C@](O)(CO)[C@H]2O)[C@@H](O[C@@H]2O[C@@H](C)[C@H](O)[C@@H](O)[C@H]2O)[C@H](OC(=O)[C@]23CCC(C)(C)C[C@H]2C2=CCC4[C@@]5(C)C[C@H](O)[C@H](O[C@@H]6O[C@H](C(=O)O)[C@@H](O)[C@H](O)[C@H]6O)[C@@](C)(C(=O)O)C5CC[C@@]4(C)[C@]2(C)CC3)O[C@@H]1C (stereo partly drawn),outcome,[1],inactive [at 9.29 µM]
same,"activity change, negative = cytotoxicity",[2],1.88% [at 9.29 µM]
OC[C@H]1O[C@@H](Oc2cc(O)cc(/C=C/c3ccc(O)cc3)c2)[C@H](O)[C@@H](O)[C@@H]1O,Potency,[1],inactive
same,Potency,[2],inactive
C=C1CC[C@H]2[C@@H](/C=C(\C)C(=O)[C@@]3(OC(C)=O)C[C@H](C)[C@H](OC(C)=O)[C@@H]3[C@H]1OC(C)=O)C2(C)C,Potency,[1],inactive
same,Potency,[2],inactive
Cc1c(N2C(=O)c3ccc(C(=O)O)cc3C2=O)c(=O)n(-c2ccccc2)n1C,Potency,[1],inactive
same,Potency,[2],inactive
C=CC1(C)C=C2C(=O)CC3C(C)(C)CCCC3(C(=O)O)C2(O)CC1 (stereo not drawn),Potency,[1],inactive
same,Potency,[2],inactive
COC(=O)C1C(c2ccc(O)cc2)C(C(=O)OC)C1c1ccc(O)cc1 (stereo not drawn),Potency,[1],inactive
same,Potency,[2],inactive
Nc1ccn([C@@H]2C(F)=C(CO)[C@@H](O)[C@H]2O)c(=O)n1,Potency,[1],3.66 µM (active)
same,Potency,[2],10.3 µM (active)
CC1(C)CC[C@]2(C(=O)O)CC[C@]3(C)C(=CCC4[C@@]5(C)C[C@H](O)[C@H](O[C@@H]6OC[C@H](O)[C@H](O)[C@H]6O)[C@@](C)(CO)C5CC[C@]43C)[C@@H]2C1 (stereo partly drawn),Potency,[1],inactive
same,Potency,[2],inactive

# Source: PubChem BioAssay (NCATS)
